Test results taken from the supplement of paper PMC6411743.
± gives the standard deviation of the averaged measurements. The full data set covers some 6,200 targets. This sample favours those with the largest changes.

Compound: Nc1ncnc2c1ncn2[C@@H]1O[C@H](COP(=O)(O)OP(=O)(O)NP(=O)(O)O)[C@@H](O)[C@H]1O [adenylyl imidodiphosphate]
Assay: NP40-soluble protein abundance relative to vehicle (solubility fold change) (ratio); higher = more soluble protein in presence of AMP-PNP
How it was run: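 Jurkat crude lysate (Dounce-homogenised) was treated with eight concentrations from 0.1 to 10 mM for 10 min at room temperature, then 3 min at 37 °C. It was solubilised with 0.8% NP40 and benzonase (60 min, 4 °C) and ultracentrifuged, and the supernatant was TMT-labelled for LC-MS/MS. Intensities were vsn-normalised, and the value is the fold change against the NP40-processed vehicle per replicate, from three independent experiments.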

UniProt Q8IY22, sequence (Q8IY22 whole entry): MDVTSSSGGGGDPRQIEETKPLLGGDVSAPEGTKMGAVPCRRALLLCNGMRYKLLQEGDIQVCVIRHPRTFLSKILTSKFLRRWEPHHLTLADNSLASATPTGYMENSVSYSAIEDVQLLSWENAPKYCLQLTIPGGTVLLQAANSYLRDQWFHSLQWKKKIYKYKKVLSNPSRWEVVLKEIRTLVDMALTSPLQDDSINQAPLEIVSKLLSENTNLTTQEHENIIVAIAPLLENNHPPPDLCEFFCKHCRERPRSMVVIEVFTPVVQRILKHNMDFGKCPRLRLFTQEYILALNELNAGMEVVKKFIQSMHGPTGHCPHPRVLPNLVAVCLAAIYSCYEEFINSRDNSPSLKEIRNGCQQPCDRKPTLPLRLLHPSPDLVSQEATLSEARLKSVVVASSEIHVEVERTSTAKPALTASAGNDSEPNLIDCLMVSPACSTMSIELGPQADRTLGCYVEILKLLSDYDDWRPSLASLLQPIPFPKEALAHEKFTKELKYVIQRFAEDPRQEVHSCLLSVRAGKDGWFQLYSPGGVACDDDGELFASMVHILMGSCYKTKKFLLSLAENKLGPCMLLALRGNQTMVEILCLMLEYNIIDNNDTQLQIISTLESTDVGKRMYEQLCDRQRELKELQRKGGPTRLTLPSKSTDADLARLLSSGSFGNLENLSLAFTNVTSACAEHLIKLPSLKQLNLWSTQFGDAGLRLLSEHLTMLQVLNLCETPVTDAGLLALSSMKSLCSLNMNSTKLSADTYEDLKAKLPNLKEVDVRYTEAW
UniProt Q92793, sequence (Q92793 whole entry, looked up): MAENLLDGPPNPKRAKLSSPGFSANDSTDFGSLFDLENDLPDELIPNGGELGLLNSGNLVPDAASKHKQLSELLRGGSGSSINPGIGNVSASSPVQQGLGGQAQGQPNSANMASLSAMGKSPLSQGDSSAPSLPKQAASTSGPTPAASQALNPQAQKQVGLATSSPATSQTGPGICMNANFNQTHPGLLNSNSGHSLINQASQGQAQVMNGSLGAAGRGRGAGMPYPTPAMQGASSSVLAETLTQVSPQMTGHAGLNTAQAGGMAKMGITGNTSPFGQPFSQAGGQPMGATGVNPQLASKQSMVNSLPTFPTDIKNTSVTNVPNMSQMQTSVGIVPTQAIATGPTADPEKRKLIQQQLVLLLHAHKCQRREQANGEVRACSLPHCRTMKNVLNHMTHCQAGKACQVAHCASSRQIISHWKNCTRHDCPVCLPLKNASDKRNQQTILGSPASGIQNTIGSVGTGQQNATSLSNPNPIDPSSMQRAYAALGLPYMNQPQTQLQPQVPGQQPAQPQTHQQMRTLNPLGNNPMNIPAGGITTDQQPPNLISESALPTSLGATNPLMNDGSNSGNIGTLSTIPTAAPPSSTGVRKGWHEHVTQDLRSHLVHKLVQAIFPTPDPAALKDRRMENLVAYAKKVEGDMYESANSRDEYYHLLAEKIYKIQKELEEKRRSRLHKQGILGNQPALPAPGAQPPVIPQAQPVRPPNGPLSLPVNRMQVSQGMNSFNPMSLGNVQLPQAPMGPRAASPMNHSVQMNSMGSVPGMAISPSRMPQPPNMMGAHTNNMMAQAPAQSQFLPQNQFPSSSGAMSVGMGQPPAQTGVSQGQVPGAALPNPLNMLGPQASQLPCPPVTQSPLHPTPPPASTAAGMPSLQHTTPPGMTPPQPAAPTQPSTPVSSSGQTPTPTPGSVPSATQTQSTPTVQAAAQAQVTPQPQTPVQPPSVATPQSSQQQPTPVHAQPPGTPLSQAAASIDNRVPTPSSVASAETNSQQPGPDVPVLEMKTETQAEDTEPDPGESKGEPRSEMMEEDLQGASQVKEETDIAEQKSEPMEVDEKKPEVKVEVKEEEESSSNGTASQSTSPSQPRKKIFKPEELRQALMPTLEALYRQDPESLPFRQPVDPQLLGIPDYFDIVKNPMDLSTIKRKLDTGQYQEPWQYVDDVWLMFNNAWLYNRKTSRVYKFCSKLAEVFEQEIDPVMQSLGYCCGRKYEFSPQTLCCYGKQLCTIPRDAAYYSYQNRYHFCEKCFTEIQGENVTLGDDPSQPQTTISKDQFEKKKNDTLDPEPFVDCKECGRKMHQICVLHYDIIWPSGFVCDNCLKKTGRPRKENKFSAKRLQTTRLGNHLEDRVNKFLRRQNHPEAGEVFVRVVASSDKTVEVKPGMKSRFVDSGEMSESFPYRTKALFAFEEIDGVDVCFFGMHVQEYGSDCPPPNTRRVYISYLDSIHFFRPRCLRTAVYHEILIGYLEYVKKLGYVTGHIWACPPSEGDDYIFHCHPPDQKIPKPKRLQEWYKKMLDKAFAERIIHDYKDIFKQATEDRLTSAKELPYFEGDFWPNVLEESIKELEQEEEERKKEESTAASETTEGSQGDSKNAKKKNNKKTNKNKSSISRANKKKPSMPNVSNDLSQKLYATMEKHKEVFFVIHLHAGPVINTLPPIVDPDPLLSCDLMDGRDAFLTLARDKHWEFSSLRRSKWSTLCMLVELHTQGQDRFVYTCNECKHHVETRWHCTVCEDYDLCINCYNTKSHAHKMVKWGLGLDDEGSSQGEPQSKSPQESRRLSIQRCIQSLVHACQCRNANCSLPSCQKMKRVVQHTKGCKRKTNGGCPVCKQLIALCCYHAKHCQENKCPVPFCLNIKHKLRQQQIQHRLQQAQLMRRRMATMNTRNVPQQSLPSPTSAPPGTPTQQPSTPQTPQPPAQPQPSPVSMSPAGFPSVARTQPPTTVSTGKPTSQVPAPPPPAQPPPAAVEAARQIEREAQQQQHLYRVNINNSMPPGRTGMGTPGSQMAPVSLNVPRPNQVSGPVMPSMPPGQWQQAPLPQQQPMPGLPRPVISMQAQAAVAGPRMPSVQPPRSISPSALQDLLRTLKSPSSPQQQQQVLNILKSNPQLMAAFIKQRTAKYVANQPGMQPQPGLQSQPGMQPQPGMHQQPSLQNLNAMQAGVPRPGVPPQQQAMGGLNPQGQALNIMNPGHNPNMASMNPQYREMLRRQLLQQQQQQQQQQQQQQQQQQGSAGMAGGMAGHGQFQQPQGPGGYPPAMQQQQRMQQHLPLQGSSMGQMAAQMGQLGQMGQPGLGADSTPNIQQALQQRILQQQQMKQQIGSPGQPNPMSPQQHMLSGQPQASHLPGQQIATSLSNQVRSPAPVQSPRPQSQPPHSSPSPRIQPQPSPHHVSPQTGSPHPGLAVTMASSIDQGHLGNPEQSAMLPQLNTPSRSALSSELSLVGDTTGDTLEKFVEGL
UniProt Q93073, sequence (Q93073 whole entry): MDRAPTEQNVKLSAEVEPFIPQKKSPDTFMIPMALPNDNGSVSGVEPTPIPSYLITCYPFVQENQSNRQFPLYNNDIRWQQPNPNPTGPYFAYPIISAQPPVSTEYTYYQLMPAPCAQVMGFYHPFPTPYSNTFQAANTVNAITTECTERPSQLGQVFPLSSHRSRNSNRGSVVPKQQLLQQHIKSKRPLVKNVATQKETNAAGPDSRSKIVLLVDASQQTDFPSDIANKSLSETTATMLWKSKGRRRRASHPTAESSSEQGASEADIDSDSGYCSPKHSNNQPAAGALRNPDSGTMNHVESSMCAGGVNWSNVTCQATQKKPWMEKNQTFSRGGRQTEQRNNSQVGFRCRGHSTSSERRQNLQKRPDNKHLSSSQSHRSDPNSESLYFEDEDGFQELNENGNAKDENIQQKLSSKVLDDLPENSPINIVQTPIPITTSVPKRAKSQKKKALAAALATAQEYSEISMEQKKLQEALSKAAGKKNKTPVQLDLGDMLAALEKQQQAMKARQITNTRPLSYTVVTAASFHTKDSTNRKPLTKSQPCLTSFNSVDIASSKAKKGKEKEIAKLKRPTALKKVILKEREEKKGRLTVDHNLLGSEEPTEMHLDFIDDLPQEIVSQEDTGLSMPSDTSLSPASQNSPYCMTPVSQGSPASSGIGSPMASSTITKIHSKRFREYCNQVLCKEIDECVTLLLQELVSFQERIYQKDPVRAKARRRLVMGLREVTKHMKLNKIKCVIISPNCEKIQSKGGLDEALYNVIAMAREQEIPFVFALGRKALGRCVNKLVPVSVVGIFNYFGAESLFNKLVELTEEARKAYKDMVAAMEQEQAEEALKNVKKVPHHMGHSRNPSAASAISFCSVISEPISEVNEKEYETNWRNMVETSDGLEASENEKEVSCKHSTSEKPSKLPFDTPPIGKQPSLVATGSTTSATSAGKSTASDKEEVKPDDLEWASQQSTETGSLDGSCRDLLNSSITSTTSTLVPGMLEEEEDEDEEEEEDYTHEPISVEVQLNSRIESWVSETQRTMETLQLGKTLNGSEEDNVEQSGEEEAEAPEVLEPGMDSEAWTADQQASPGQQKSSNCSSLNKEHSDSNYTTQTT
UniProt Q8N8A6, sequence (Q8N8A6 whole entry): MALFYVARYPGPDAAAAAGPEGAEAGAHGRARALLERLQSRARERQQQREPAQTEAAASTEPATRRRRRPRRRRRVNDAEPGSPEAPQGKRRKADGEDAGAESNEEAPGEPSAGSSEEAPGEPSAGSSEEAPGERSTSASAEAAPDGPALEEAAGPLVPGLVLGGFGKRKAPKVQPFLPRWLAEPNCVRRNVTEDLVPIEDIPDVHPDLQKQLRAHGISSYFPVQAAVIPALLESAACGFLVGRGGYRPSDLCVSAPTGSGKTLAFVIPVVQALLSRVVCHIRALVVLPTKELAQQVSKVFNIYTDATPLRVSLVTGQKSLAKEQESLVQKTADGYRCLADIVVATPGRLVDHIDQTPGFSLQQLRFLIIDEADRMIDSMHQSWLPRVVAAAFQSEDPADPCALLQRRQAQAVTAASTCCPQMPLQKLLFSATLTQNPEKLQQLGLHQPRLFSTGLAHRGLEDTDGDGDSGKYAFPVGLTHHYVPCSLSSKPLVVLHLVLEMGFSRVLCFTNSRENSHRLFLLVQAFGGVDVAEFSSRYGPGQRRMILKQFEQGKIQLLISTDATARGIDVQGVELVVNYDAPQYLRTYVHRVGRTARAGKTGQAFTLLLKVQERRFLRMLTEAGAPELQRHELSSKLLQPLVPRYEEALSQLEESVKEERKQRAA

Target	NP40-soluble protein abundance (concentration: 1mM)	NP40-soluble protein abundance (concentration: 2mM)	NP40-soluble protein abundance (concentration: 4mM)	NP40-soluble protein abundance (concentration: 6mM)	NP40-soluble protein abundance (concentration: 8mM)	NP40-soluble protein abundance (concentration: 10mM)
NSDHL (UniProt Q15738)	0.968 ± 0.04	0.892 ± 0.058	0.93 ± 0.022	0.953 ± 0.045	0.964 ± 0.036	0.923 ± 0.028
UniProt Q71F23	1.05 ± 0.028	1.07 ± 0.034	1.03 ± 0.016	1.02 ± 0.039	1.07 ± 0.013	1.08 ± 0.0087
UniProt Q92576|Q92576-2	1.046 ± 0.0099	1.09 ± 0.048	1.08 ± 0.008	1.08 ± 0.07	1.09 ± 0.04	1.11 ± 0.046
CMIP (UniProt Q8IY22)	0.986 ± 0.047	0.964 ± 0.031	0.942 ± 0.029	0.958 ± 0.046	0.935 ± 0.022	0.923 ± 0.043
UniProt Q13362-2|Q13362-3|Q13362-4	0.982 ± 0.017	1.04 ± 0.036	0.989 ± 0.018	0.976 ± 0.036	0.948 ± 0.018	0.966 ± 0.043
TMED4 (UniProt Q7Z7H5)	1.017 ± 0.0076	0.973 ± 0.026	0.99 ± 0.032	1.02 ± 0.036	1.02 ± 0.025	1 ± 0.038
UniProt Q6ZRI6|Q6ZRI6-2|H3BMJ2	0.9914 ± 0.0011	1.01 ± 0.044	1.01 ± 0.018	0.992 ± 0.029	1 ± 0.018	0.99766 ± 5.3e-05
UniProt Q8IXQ5|Q8IXQ5-2|Q8IXQ5-5	0.984 ± 0.042	0.979 ± 0.018	0.974 ± 0.029	0.9744 ± 0.0094	0.983 ± 0.044	0.9769 ± 0.0044
UniProt Q15006	0.984 ± 0.018	0.9532 ± 0.0062	0.975 ± 0.044	0.989 ± 0.049	1.02 ± 0.028	1.02 ± 0.013
DDX51 (UniProt Q8N8A6)	1.06 ± 0.018	1.09 ± 0.02	1.15 ± 0.059	1.2 ± 0.038	1.24 ± 0.033	1.423 ± 0.014
NUBPL (UniProt Q8TB37)	1 ± 0.045	1.01 ± 0.057	1.02 ± 0.05	1.06 ± 0.092	1.03 ± 0.092	1.05 ± 0.076
UniProt Q8IYB5-2|Q8IYB5-3	0.988 ± 0.028	0.986 ± 0.011	1.01 ± 0.031	0.995 ± 0.038	0.995 ± 0.025	1.01 ± 0.015
UniProt Q5F1R6|Q5F1R6-3	1.044 ± 0.0025	1.12 ± 0.041	1.123 ± 0.0067	1.11 ± 0.066	1.09 ± 0.019	1.11 ± 0.035
UniProt Q460N5|Q460N5-1	1.02 ± 0.02	0.993 ± 0.046	1.04 ± 0.039	0.9762 ± 0.0066	1.01 ± 0.029	0.9765 ± 0.0028
UniProt Q8N3X1|Q8N3X1-2	1.04 ± 0.042	1.12 ± 0.093	1.21 ± 0.11	1.45 ± 0.15	1.49 ± 0.17	1.58 ± 0.24
UniProt Q7Z7K6|Q7Z7K6-3	1.08 ± 0.068	1.153 ± 0.0086	1.3 ± 0.087	1.51 ± 0.12	1.72 ± 0.052	2.1 ± 0.13
UniProt Q16611|Q16611-2	0.994 ± 0.035	0.952 ± 0.016	0.985 ± 0.043	0.96 ± 0.023	0.974 ± 0.032	0.932 ± 0.026
UniProt Q14677|Q14677-2|Q14677-3	0.999 ± 0.026	1.03 ± 0.069	0.983 ± 0.052	1 ± 0.026	0.974 ± 0.03	1.03 ± 0.043
UniProt Q7L5N7|A0A087X0A3|Q7L5N7-2	0.987 ± 0.031	0.966 ± 0.051	0.979 ± 0.037	0.99 ± 0.035	0.985 ± 0.028	1.01 ± 0.036
TAF9 (UniProt Q16594)	1.009 ± 0.0054	1.04 ± 0.02	1.01 ± 0.018	1.01 ± 0.018	1.03 ± 0.016	1.05 ± 0.039

Target	NP40-soluble protein abundance (concentration: 1mM)	NP40-soluble protein abundance (concentration: 2mM)	NP40-soluble protein abundance (concentration: 4mM)	NP40-soluble protein abundance (concentration: 6mM)	NP40-soluble protein abundance (concentration: 8mM)	NP40-soluble protein abundance (concentration: 10mM)
GTF3C6 (UniProt Q969F1)	1.04 ± 0.045	1.07 ± 0.042	1.04 ± 0.032	0.984 ± 0.018	0.99 ± 0.047	1.01 ± 0.035
MDC1 (UniProt Q14676)	1.13 ± 0.032	1.31 ± 0.086	1.49 ± 0.12	1.86 ± 0.28	2.04 ± 0.41	2.34 ± 0.53
PDCL (UniProt Q13371)	0.966 ± 0.026	0.973 ± 0.039	0.969 ± 0.056	0.932 ± 0.062	0.938 ± 0.083	0.928 ± 0.082
UniProt Q8N122|Q8N122-3	1.01 ± 0.031	0.955 ± 0.021	0.985 ± 0.011	0.972 ± 0.013	0.967 ± 0.018	0.994 ± 0.034
THOC2 (UniProt Q8NI27)	1.36 ± 0.16	1.46 ± 0.2	1.63 ± 0.29	1.87 ± 0.53	2.02 ± 0.6	2.15 ± 0.77
EHBP1L1 (UniProt Q8N3D4)	1.06 ± 0.028	1.11 ± 0.099	1.07 ± 0.11	1.02 ± 0.034	1.01 ± 0.059	1.01 ± 0.08
TTC37 (UniProt Q6PGP7)	0.822 ± 0.084	0.793 ± 0.14	0.791 ± 0.11	0.768 ± 0.077	0.761 ± 0.078	0.76 ± 0.079
PRPF8 (UniProt Q6P2Q9)	0.989 ± 0.039	0.892 ± 0.15	0.979 ± 0.085	0.966 ± 0.098	1.05 ± 0.13	1.02 ± 0.16
PPWD1 (UniProt Q96BP3)	0.984 ± 0.013	0.933 ± 0.087	1 ± 0.06	1.01 ± 0.037	1.04 ± 0.042	1.02 ± 0.036
TGFBRAP1 (UniProt Q8WUH2)	0.96 ± 0.042	0.89 ± 0.093	0.93 ± 0.048	0.895 ± 0.064	0.916 ± 0.047	0.889 ± 0.052
UniProt Q684P5-2|Q684P5-3|Q684P5	1 ± 0.035	1 ± 0.024	0.997 ± 0.051	0.977 ± 0.029	0.963 ± 0.048	0.968 ± 0.026
UniProt Q7L5Y1|Q7L5Y1-4|Q7L5Y1-5	0.992 ± 0.03	1 ± 0.016	1.007 ± 0.0081	0.99 ± 0.04	1.01 ± 0.013	0.996 ± 0.0075
UniProt Q92793|Q92793-2	1.05 ± 0.037	1.05 ± 0.028	1.01 ± 0.035	1.01 ± 0.04	1.02 ± 0.015	1.05 ± 0.02
TBRG4 (UniProt Q969Z0)	0.984 ± 0.03	0.953 ± 0.033	0.955 ± 0.012	0.959 ± 0.028	0.941 ± 0.022	0.935 ± 0.054
ABHD11 (UniProt Q8NFV4)	1.02 ± 0.035	1.046 ± 0.0096	1.04 ± 0.023	0.995 ± 0.028	1 ± 0.02	1.01 ± 0.048
FAM91A1 (UniProt Q658Y4)	0.958 ± 0.033	0.915 ± 0.068	0.961 ± 0.031	0.99 ± 0.041	1.01 ± 0.034	0.975 ± 0.054
EMG1 (UniProt Q92979)	1.01 ± 0.03	1 ± 0.014	1.12 ± 0.087	1.19 ± 0.071	1.24 ± 0.096	1.26 ± 0.1
UniProt Q86W42|Q86W42-2	1.17 ± 0.087	1.25 ± 0.065	1.36 ± 0.11	1.49 ± 0.1	1.65 ± 0.18	1.67 ± 0.27
IQGAP2 (UniProt Q13576)	0.956 ± 0.027	0.935 ± 0.022	0.94 ± 0.051	0.944 ± 0.029	0.926 ± 0.039	0.932 ± 0.038
UniProt Q86UK7|Q86UK7-3|Q86UK7-2	1.03 ± 0.043	1.03 ± 0.022	1.07 ± 0.031	1.08 ± 0.038	1.1 ± 0.048	1.11 ± 0.07

Target	NP40-soluble protein abundance (concentration: 1mM)	NP40-soluble protein abundance (concentration: 2mM)	NP40-soluble protein abundance (concentration: 4mM)	NP40-soluble protein abundance (concentration: 6mM)	NP40-soluble protein abundance (concentration: 8mM)	NP40-soluble protein abundance (concentration: 10mM)
UniProt Q8NBP0|Q8NBP0-2	0.998 ± 0.019	0.97 ± 0.025	0.9847 ± 0.0052	0.984 ± 0.025	0.992 ± 0.032	0.991 ± 0.027
LEO1 (UniProt Q8WVC0)	1.025 ± 0.006	1.04 ± 0.062	1.01 ± 0.029	1.02 ± 0.03	0.997 ± 0.016	1.02 ± 0.024
UniProt Q93073|Q93073-2	0.997 ± 0.026	1.01 ± 0.046	0.978 ± 0.039	0.996 ± 0.013	0.972 ± 0.024	0.971 ± 0.027
USP34 (UniProt Q70CQ2)	0.958 ± 0.032	0.925 ± 0.044	0.955 ± 0.026	0.885 ± 0.021	0.877 ± 0.033	0.873 ± 0.014
UniProt Q8TB61|Q8TB61-2|Q8TB61-3	0.968 ± 0.041	0.969 ± 0.045	0.965 ± 0.045	0.953 ± 0.034	0.951 ± 0.042	0.989 ± 0.019
DNAJB14 (UniProt Q8TBM8)	0.975 ± 0.025	0.987 ± 0.066	0.971 ± 0.028	0.953 ± 0.039	0.952 ± 0.035	0.947 ± 0.035
ERCC6L (UniProt Q2NKX8)	0.998 ± 0.022	1.01 ± 0.036	0.993 ± 0.04	0.95 ± 0.032	0.942 ± 0.045	0.949 ± 0.064
SF3A1 (UniProt Q15459)	1.02 ± 0.022	1.05 ± 0.05	1.02 ± 0.014	1.07 ± 0.031	1.07 ± 0.017	1.09 ± 0.031
MTDH (UniProt Q86UE4)	1.13 ± 0.046	1.3 ± 0.16	1.32 ± 0.073	1.46 ± 0.2	1.47 ± 0.17	1.58 ± 0.17
URB2 (UniProt Q14146)	0.971 ± 0.018	0.9722 ± 0.0054	0.988 ± 0.013	1.05 ± 0.018	1.07 ± 0.023	1.1 ± 0.055
FAM117B (UniProt Q6P1L5)	0.99 ± 0.022	1.07 ± 0.04	1.01 ± 0.025	1.005 ± 0.01	0.9688 ± 0.0059	1.01 ± 0.022
KBTBD7 (UniProt Q8WVZ9)	0.977 ± 0.014	0.9633 ± 0.004	0.959 ± 0.025	0.987 ± 0.01	1.03 ± 0.018	0.988 ± 0.03
PCGF5 (UniProt Q86SE9)	1.01 ± 0.043	1.01 ± 0.029	1.01 ± 0.065	0.967 ± 0.054	0.974 ± 0.039	0.945 ± 0.036
UniProt Q15223	1.01 ± 0.026	1.028 ± 0.0082	1.011 ± 0.0089	1.01 ± 0.011	0.997 ± 0.023	1.01 ± 0.028
UniProt Q14197|J3KS15	1 ± 0.1	0.952 ± 0.083	0.974 ± 0.087	0.95 ± 0.13	0.978 ± 0.14	0.953 ± 0.19
NUP210 (UniProt Q8TEM1)	0.992 ± 0.025	0.952 ± 0.025	0.975 ± 0.021	0.972 ± 0.037	1.01 ± 0.029	0.986 ± 0.044
SYAP1 (UniProt Q96A49)	1 ± 0.046	1.06 ± 0.077	0.952 ± 0.072	0.94 ± 0.021	0.94 ± 0.039	0.918 ± 0.08
PSME4 (UniProt Q14997)	0.9678 ± 0.0088	0.905 ± 0.072	0.968 ± 0.045	0.884 ± 0.075	0.925 ± 0.11	0.884 ± 0.11
CBLL1 (UniProt Q75N03)	1 ± 0.01	1.04 ± 0.022	1.03 ± 0.045	0.995 ± 0.015	0.976 ± 0.014	0.985 ± 0.016
UniProt Q16630-2|Q16630	1.067 ± 0.004	1.12 ± 0.043	1.149 ± 0.0081	1.22 ± 0.025	1.3 ± 0.017	1.51 ± 0.045
